Screening results as filed in PubChem.
Rows were chosen to be rich in hits. Some 4.6% of all compounds tested hit in one or more screens of this group.
tim23-1 inh: tim23-1 yeast growth inhibition | S. cerevisiae tim23-1 growth, BacTiter-Glo luminescence, 24 h | inhibition, % at 20 µM | 330,000 compounds, 1.3% hits;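 active means growth inhibition of the mutant yeast at or above 50%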;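 further: temperature-sensitive mutant grown at 25 °C; plate controls were DMSO-treated mutant yeast for no effect and medium wells lacking yeast for full effect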
tim10-1 inh: growth inhibitors of tim10-1 mutant yeast. S. cerevisiae tim10-1 ts strain growth, BacTiter-Glo, 24 h. AID 463190. inhibition, % at 20 µM. 330,000 compounds, 2.2% hits;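 active means inhibition of at least 40%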;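 further: mutant grown at 25 °C; 0% = DMSO wells with yeast and 100% = wells holding no yeast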
PfHsp90 yeast 2: inhibits growth of yeast expressing Plasmodium falciparum Hsp90. S. cerevisiae expressing PfHsp90, BacTiter-Glo ATP, 48 h; yeast lacking PDR1 and PDR3 efflux regulators. inhibition, % at 9.4 µM. 310,000 compounds, 0.32% hits;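 active means every replicate shows inhibition above about 80%, whatever the replicate mean, limit read from the data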;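 further: 0% = DMSO neutral controls and 100% = 20 µM radicicol positive controls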
TIM10 inh: TIM10 yeast growth inhibition. S. cerevisiae TIM10 strain growth, BacTiter-Glo luminescence, 24 h. inhibition, % at 10 µM. 330,000 compounds, 1.4% hits;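 active means inhibition of 40% or more at the single tested concentration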;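 further: wild-type TIM10 isogenic control strain grown at permissive 25 °C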
SKKanGAS inh: SKKanGAS growth inhibition | S. pyogenes SKKanGAS, kanamycin growth, BacTiter-Glo, 6 h | inhibition, % at 7.5 µM | 300,000 compounds, 1.3% hits;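 active means mean replicate score, as percent of positive control median, at least 50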;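 further: strain carries kanamycin resistance gene driven by streptokinase promoter and grows in 40 µg/ml kanamycin; loss of luminescence reflects streptokinase promoter inhibition or plain growth inhibition; 0% = median of DMSO wells and 100% = positive control at its reference dose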
NALP3 yeast inh: blocks the NALP3 inflammasome reconstituted in yeast; Yeast reconstituted NLRP3/ASC/caspase-1, beta-gal luminescence, 24 h; inhibition, % at 10 µM; 330,000 compounds, 0.39% hits;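 active means inhibition of 50% or more; inactive means inhibition below 50%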;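 further: plate controls were induced DMSO wells for no effect and uninduced yeast grown without galactose for full effect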
* marks the source's active call; other numbers are inactive results.

For OCCNc1nc(Nc2cc(Cl)ccc2OC2CCCC2)nc(N2CCCC2)n1 the results were tim23-1 inh 35.7, tim10-1 inh 31.7, PfHsp90 yeast 2 7.5, TIM10 inh 13.4, SKKanGAS inh 67.5* and NALP3 yeast inh 9.1.
Screening O=c1c2cc(Br)ccc2nc(-c2cccc(C(F)(F)F)c2)n1O returned tim23-1 inh 49.8, tim10-1 inh 30.8, TIM10 inh -19.2, SKKanGAS inh 111.1* and NALP3 yeast inh 20.6.
For O=C(CCC(=O)Nc1cc(C(F)(F)F)ccc1Cl)N/N=C\c1cc([N+](=O)[O-])ccc1O the results were tim23-1 inh 13.3, tim10-1 inh -6.1, PfHsp90 yeast 2 -21.6, TIM10 inh 18.0, SKKanGAS inh 102.6* and NALP3 yeast inh 25.9.
For C=C1c2cccc(O)c2C(O)=C2C(=O)[C@]3(O)C(O)=C(C(N)=O)C(=O)[C@@H](N(C)C)[C@@H]3[C@@H](O)[C@H]12 the results were tim23-1 inh -2.1, tim10-1 inh 14.3, PfHsp90 yeast 2 8.5, TIM10 inh -7.2, SKKanGAS inh 106.3* and NALP3 yeast inh 7.6.
O=c1cc2oc3cc(O)c(O)cc3c(-c3ccccc3[N+](=O)[O-])c-2cc1O was read as tim23-1 inh 12.0, tim10-1 inh 4.3, PfHsp90 yeast 2 82.9*, TIM10 inh 11.1, SKKanGAS inh 50.2* and NALP3 yeast inh 41.0.
For C/C(=N\Nc1ccc(S(=O)(=O)N2CCCCC2)cn1)c1ccc(O)cc1 the results were tim23-1 inh 34.8, tim10-1 inh 26.0, TIM10 inh 39.3 and NALP3 yeast inh 2.1.
Cc1ccc(C)c(N2CCN(C(=O)C3CCN(c4nc(C)cc(C)n4)CC3)CC2)c1 was read as tim23-1 inh 39.0, tim10-1 inh 27.4, PfHsp90 yeast 2 29.8, TIM10 inh 37.9, SKKanGAS inh -1.1 and NALP3 yeast inh 6.6.
COc1ccc(/C=N/NC(=O)Cc2ccc(Cl)cc2)cc1OC was read as tim23-1 inh -20.9, tim10-1 inh -12.4, PfHsp90 yeast 2 -9.8, TIM10 inh 31.1, SKKanGAS inh 1.2 and NALP3 yeast inh 3.6.
Screening CSc1nc(C)c(C(=O)C[n+]2ccccc2)cc1C#N returned tim23-1 inh 1.5, tim10-1 inh 8.5, PfHsp90 yeast 2 18.0, TIM10 inh 2.7, SKKanGAS inh -3.6 and NALP3 yeast inh -7.6.
Nc1c(Cl)cc(C2=NCCn3nc4cc(C(F)(F)F)ccc4c32)cc1Cl was read as tim23-1 inh 21.6, tim10-1 inh 4.7, PfHsp90 yeast 2 2.0, TIM10 inh 2.3, SKKanGAS inh 27.2 and NALP3 yeast inh 16.8.
`[O-][n+]1onc2c1CCC(=N/O)/C2=N\Nc1ccccc1` gave tim23-1 inh 5.9, tim10-1 inh 13.7, TIM10 inh 15.2, SKKanGAS inh 3.9 and NALP3 yeast inh 9.4.
For Cc1ccc(CSc2nc3sc(C)c(C)c3c(=O)n2Cc2ccco2)cc1 the results were tim23-1 inh 24.5, tim10-1 inh 20.5, PfHsp90 yeast 2 -3.4, TIM10 inh 3.4, SKKanGAS inh 78.2* and NALP3 yeast inh 7.9.
Screening O=C(CCC(=O)Nc1ccc(Br)cc1)N/N=C/c1cc([N+](=O)[O-])ccc1O returned tim23-1 inh -32.9, tim10-1 inh -11.1, PfHsp90 yeast 2 2.5, TIM10 inh -0.3, SKKanGAS inh 55.6* and NALP3 yeast inh 13.3.
For CC(=O)c1ccc(OC(=O)CCc2nc3ccccc3s2)cc1 the results were tim23-1 inh 14.4, tim10-1 inh 2.2, PfHsp90 yeast 2 -1.7, TIM10 inh 0.9, SKKanGAS inh 0.3 and NALP3 yeast inh 4.4.
Cc1ccc(C(=O)C(SC(C)(C)C)n2cncn2)cc1 (configuration not stated) was read as tim23-1 inh -301.6, tim10-1 inh -106.8, PfHsp90 yeast 2 82.5*, TIM10 inh -8.3, SKKanGAS inh 1.2 and NALP3 yeast inh 23.7.
O=C(CNC(=O)c1ccccc1Br)N/N=C/c1cc(Br)ccc1O was read as tim23-1 inh -4.4, tim10-1 inh 15.1, PfHsp90 yeast 2 19.2, TIM10 inh -1.6, SKKanGAS inh 72.8* and NALP3 yeast inh 9.4.
Cc1cccc(Nc2nc(-c3ccc(F)c(C)c3)cs2)n1 was read as tim23-1 inh 49.3, tim10-1 inh -6.2, PfHsp90 yeast 2 -22.2, TIM10 inh 24.4, SKKanGAS inh 71.9* and NALP3 yeast inh 20.4.
CC(C)CC(OC(=O)c1ccc(Cl)nc1)C(=O)NC1CCCC1 (configuration not stated) was read as tim23-1 inh 4.6, tim10-1 inh 7.4, PfHsp90 yeast 2 -19.3, TIM10 inh -5.0, SKKanGAS inh -1.3 and NALP3 yeast inh 14.1.
O=C1CC(Sc2nnc(-c3ccccc3O)o2)C(=O)N1c1ccccc1 (configuration not stated) was read as tim23-1 inh 38.4, tim10-1 inh 26.0, PfHsp90 yeast 2 -37.2, TIM10 inh 35.0, SKKanGAS inh 6.6 and NALP3 yeast inh 17.0.
`O=C(/C=C/c1ccccc1)CCN1CCCCC1` gave PfHsp90 yeast 2 116.8*.
For CN(C)Cc1c(C(=O)N/N=C/c2cccc(OCc3ccc(F)cc3)c2)nnn1-c1nonc1N the results were tim23-1 inh -13.8, tim10-1 inh -11.1, PfHsp90 yeast 2 -4.6, TIM10 inh -12.9, SKKanGAS inh 0.7 and NALP3 yeast inh 11.5.
COc1cccc2sc(NNC(=O)COc3ccccc3)nc12 was read as tim23-1 inh -5.0, tim10-1 inh -12.6, PfHsp90 yeast 2 13.8, TIM10 inh -3.7, SKKanGAS inh -4.7 and NALP3 yeast inh 3.3.
Cc1ccc(S(=O)(=O)ON2C(=O)c3ccccc3C2=O)c(C)c1 was read as PfHsp90 yeast 2 11.2.
Screening Cc1ccccc1C(=O)NCCCNC(=O)c1ccccn1 returned tim23-1 inh -1.8, tim10-1 inh -3.1, PfHsp90 yeast 2 -25.2, TIM10 inh 6.7, SKKanGAS inh -5.5 and NALP3 yeast inh 7.3.
CC(=O)Nc1ccc(NS(=O)(=O)c2cc(-c3cnc(C4CC4)o3)ccc2C)cc1 was read as tim23-1 inh -0.9, tim10-1 inh 1.2, PfHsp90 yeast 2 -6.2, TIM10 inh 0.8, SKKanGAS inh -2.9 and NALP3 yeast inh -4.5.
For CCN1C(=O)C(CC(=O)Nc2ccc(Br)cc2)N(CCCc2ccccc2)C1=S (configuration not stated) the results were tim23-1 inh 36.6, tim10-1 inh 37.5, PfHsp90 yeast 2 -5.4, TIM10 inh 29.8, SKKanGAS inh 91.8* and NALP3 yeast inh 5.3.
Screening Cc1cc(N/N=C/c2ccc(O)c(C)c2O)nc(-c2ccccc2O)n1 returned PfHsp90 yeast 2 -54.8 and SKKanGAS inh 58.1*.
